The values below come from PubChem BioAssay (Tox21).

Experiment [1] can be described thus: qHTS assay to identify small molecule agonists of the estrogen receptor alpha (ER-alpha) signaling pathway in the presence of an antagonist - cell viability counter screen (AID 1259386).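 Also: series mostly up to about 92 µM; cells exposed to compounds for 22 h at 37 °C before the viability read; nearly all actives have a fitted effect of over 30% in size.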 In short, it runs like this: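 In this counter screen, compound effects on VM7Luc4E2 viability were tested in the presence of the antagonist ICI-182,780 at 10.0nM final. Compounds were dosed at 15 concentrations, exposure lasted 22hr, and the CellTiter-Fluor signal was read.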

Experiment [2] deals with Progesterone receptor (Homo sapiens) (UniProt P06401). The experiment is described as follows: qHTS assay to identify small molecule agonists of the progesterone receptor (PR) signaling pathway (AID 1346784; calls by dose curve; also: nearly all actives have a fitted effect of over 30% in size). In a few lines:
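Beta-lactamase reporter read-out: after 16 hr compound treatment at 37C and a further 2 hr at room temperature with LiveBLAzer B/G FRET substrate, fluorescence was measured in PR-UAS-bla HEK 293T cells grown in 2% charcoal-stripped serum.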

For experiment [3] the target is unchanged. The experiment is described as follows: qHTS assay to identify small molecule antagonists of the progesterone receptor (PR) signaling pathway (AID 1346795; active = well fitted inhibition curve with a large enough effect in the signal ratio in the repeat runs, not every such curve was filed as active; the % refers to the signal ratio). In short, it runs like this:
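Read-out is fluorescence from the LiveBLAzer B/G FRET substrate, cleaved by a UAS-controlled beta-lactamase in PR-UAS-bla HEK293T cells after 16 hr exposure to compound plus 1 nM promegestone (final), followed by 2 hr at room temperature.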

Experiment [4] is described as follows: qHTS assay to identify small molecule antagonists of the progesterone receptor (PR) signaling pathway - cell viability counter screen (AID 1346798). Also: series mostly up to about 92 µM; nearly all actives have a fitted effect of over 50% in size. In short, it runs like this: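 HEK293T PR-UAS-bla, 2% charcoal-stripped FBS; 4 hr pre-plate; cpd + R5020, 16 h 37C; LiveBLAzer read first; then CellTiter-Glo 30 min RT, luminescence.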
Experiment [5] is described as follows: qHTS assay to identify small molecule agonists of the progesterone receptor (PR) signaling pathway - cell viability counter screen (AID 1346799; calls by dose curve; also: nearly all actives have a fitted effect of over 45% in size). In short, it runs like this: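 Luminescence from CellTiter-Glo, added after the beta-lactamase FRET read in the same wells, gave cytotoxicity in PR-UAS-bla HEK293T cells treated with compounds for 16 hr at 37C.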

The nature of experiment [6]: qHTS assay to identify small molecule antagonists of the TGF-beta/Smad signaling pathway - cell viability counter screen (AID 1346824). Also: nearly all actives have a fitted effect of over 50% in size. In a few lines:
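Cytotoxicity counter-screen run in the same wells as the beta-lactamase Smad reporter read: CellTiter-Glo luminescence after 30 min at room temperature. HEK 293T SBE-bla cells had 5 hr compound exposure at 37 C with TGF-beta1 (0.25 ng/mL stock).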

Experiment [7] in a line: qHTS assay to identify small molecule agonists of the TGF-beta/Smad signaling pathway - cell viability counter screen (AID 1346829). Also: top concentration of the series differs between compounds; nearly all actives have a fitted effect of over 45% in size. In a few lines:
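Here the cytotoxicity of library compounds is measured in SBE-bla HEK 293T cells treated for 5 hr, using CellTiter-Glo added to wells already read for the beta-lactamase reporter.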

Experiment [8] is described as follows: qHTS assay to identify small molecule agonists of the TGF-beta/Smad signaling pathway (AID 1346859; active = well fitted activation curve with a large enough effect in the signal ratio in the repeat runs, not every such curve was filed as active; the % refers to the signal ratio; also: series mostly up to about 77 µM). In a few lines: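 SBE-bla HEK 293T, 4,000 cells/well, plated o/n; cpd in DMSO, 5 hr, 37 C/5% CO2; B/G FRET substrate 2 hr RT; ex 405, em 460/530 nm.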
Experiment [9] deals with Thyrotropin-releasing hormone receptor (Homo sapiens) (UniProt P34981). The experiment is described as follows: qHTS assay to identify small molecule antagonists of the thyrotropin-releasing hormone receptor (TRHR) signaling pathway (AID 1346877; active = well fitted inhibition curve with a large enough effect in the repeat runs, not every such curve was filed as active; also: series mostly up to about 51 µM). In a few lines:
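Kinetic fluorescence (3 min, 1 s resolution) following stimulation with TRH at 1 nM final; HEK293 cells bearing human TRHR; 5 min compound preincubation at RT; concentration-response over 15 points, triplicates.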

For experiment [10] the target is unchanged. The experiment is described as follows: qHTS assay to identify small molecule agonists of the thyrotropin-releasing hormone receptor (TRHR) signaling pathway (AID 1346891; calls by dose curve; also: series mostly up to about 58 µM). In short, it runs like this:
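Intracellular calcium rise, read as fluorescence every second for 3 min, served as the agonist signal in dye-loaded HEK293 cells expressing TRHR; each compound ran at 15 concentrations in triplicate.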

Experiment [11] in a line: Human pregnane X receptor (PXR) small molecule agonists, qHTS cell viability counter screen (AID 1346977). Also: nearly all actives have a fitted effect of over 50% in size. In short, it runs like this: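 PXR-Luc HepG2, 2,000 cells/well, 5% charcoal-stripped FBS; 5hr settle; cpd 24hr, 37C/5% CO2; CellTiter-Fluor at 23hr, read 1hr later (fluorescence).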
Experiment [12] is described as follows: Caspase-3/7 induction in HepG2 cells by small molecules, qHTS assay (AID 1346978). Also: nearly all actives have a fitted effect of over 15% in size. In a few lines: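 Caspase-3/7 induction was measured by Caspase-Glo 3/7 luminescence (30 min, room temperature) after a 17 hr compound exposure of wild-type HepG2 cells seeded at 2,000 per well and pre-incubated 5 hr.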
Experiment [13] can be described thus: Caspase-3/7 induction in CHO-K1 cells by small molecules, qHTS cell viability counter screen (AID 1346979). Also: nearly all actives have a fitted effect of over 35% in size. In a few lines: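 Cells (CHO-K1, wild type) are plated at 1,500 per well and incubated 5hr. Test compounds in DMSO are then pinned in, followed by 16hr at 37C and 5% CO2. Viability is read by CellTiter-Fluor fluorescence after 1hr.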
Experiment [14] can be described thus: Caspase-3/7 induction in CHO-K1 cells by small molecules, qHTS assay (AID 1346980). Also: nearly all actives have a fitted effect of over 15% in size. In short, it runs like this: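 Luminescent Caspase-Glo 3/7 read (30min, room temperature) quantified apoptosis induction. Cells were wild-type CHO-K1, treated with compound for 17hr at 37 C and 5% CO2.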
Experiment [15] can be described thus: Caspase-3/7 induction in HepG2 cells by small molecules, qHTS cell viability counter screen (AID 1346981). Also: series mostly up to about 92 µM; nearly all actives have a fitted effect of over 30% in size. In short, it runs like this: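 In this quantitative HTS counter screen, compounds delivered in DMSO were left on unmodified HepG2 cells for 16 hr at 37 C. Viability was then determined fluorometrically with CellTiter-Fluor, in parallel with caspase-3/7 induction in the same wells.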

The target of experiment [16] is Nuclear receptor subfamily 1 group I member 2 (Homo sapiens) (UniProt O75469). The experiment is described as follows: Human pregnane X receptor (PXR) small molecule agonists, qHTS assay (AID 1346982). Also: nearly all actives have a fitted effect of over 35% in size. In a few lines:
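Reporter HepG2 cells expressing PXR-Luc are cultured in charcoal-stripped FBS (5%), treated with compounds for 24 hr at 37 C, and assayed by ONE-Glo luminescence after 30 min at room temperature.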

Experiment [17] concerns the target Nuclear receptor subfamily 1 group I member 2 (Rattus norvegicus) (UniProt Q9R1A7). The experiment is described as follows: Rat pregnane X receptor (rPXR) activation by small molecules, qHTS assay (AID 1346983). Also: nearly all actives have a fitted effect of over 20% in size. The note with it: rPXR luciferase reporter cells, One-Glo luminescence, 24 h; max activation: stronger effect = higher value. In a few lines:
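Luminescent readout (One-Glo luciferase, 30 min room temperature) followed 24 hr compound treatment at 37 C of rPXR cells plated 2,000 per well and preincubated 5hr; qHTS format with compounds delivered in DMSO.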

Experiment [18] deals with Nuclear receptor subfamily 1 group I member 2 (Homo sapiens) (UniProt O75469). The experiment is described as follows: CYP3A4 induction through human pregnane X receptor (PXR) by small molecules, qHTS assay (AID 1346984). Also: nearly all actives have a fitted effect of over 40% in size. In short, it runs like this:
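Induction measured in HepG2-based DPX-2 cells co-expressing human PXR and a CYP3A4 promoter-driven luciferase. After a 24-hour compound exposure, cells received CYP3A4 luciferin substrate at 3uM final for 3 hours, and light output was then recorded.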

The target is the same in experiment [19]. The experiment is described as follows: Human pregnane X receptor (PXR) activation by small molecules, qHTS assay (AID 1346985). Also: nearly all actives have a fitted effect of over 40% in size. In short, it runs like this:
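DPX-2 cells (HepG2 co-transfected with a PXR response element and a CYP3A4-promoter luciferase construct) were seeded at 2,000 per well, rested 5 hr at 37C, then exposed to DMSO-dissolved compounds for 24 hr. Activation was read as luciferase luminescence.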

The target of experiment [20] is Cytochrome P450 2D6 (Homo sapiens) (UniProt P10635). The experiment is described as follows: Cytochrome P450 Family 2 Subfamily D Member 6 (CYP2D6) small molecule antagonists: luciferase reporter qHTS assay (AID 1671196). Also: nearly all actives have a fitted effect of over 50% in size. Also: potency is read from the fitted curve at half-maximal effect. As to activity change, negative = inhibition: series mostly up to about 120 µM. In a few lines: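 Test chemicals meet CYP2D6 plus proluciferin substrate (10 min, RT); NADPH regenerating solution then drives turnover for 1 h. Detection reagent halts the reaction; luminescence measured after 20 min.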
Sequence of Cytochrome P450 2D6 (Homo sapiens) (P10635 whole entry, looked up): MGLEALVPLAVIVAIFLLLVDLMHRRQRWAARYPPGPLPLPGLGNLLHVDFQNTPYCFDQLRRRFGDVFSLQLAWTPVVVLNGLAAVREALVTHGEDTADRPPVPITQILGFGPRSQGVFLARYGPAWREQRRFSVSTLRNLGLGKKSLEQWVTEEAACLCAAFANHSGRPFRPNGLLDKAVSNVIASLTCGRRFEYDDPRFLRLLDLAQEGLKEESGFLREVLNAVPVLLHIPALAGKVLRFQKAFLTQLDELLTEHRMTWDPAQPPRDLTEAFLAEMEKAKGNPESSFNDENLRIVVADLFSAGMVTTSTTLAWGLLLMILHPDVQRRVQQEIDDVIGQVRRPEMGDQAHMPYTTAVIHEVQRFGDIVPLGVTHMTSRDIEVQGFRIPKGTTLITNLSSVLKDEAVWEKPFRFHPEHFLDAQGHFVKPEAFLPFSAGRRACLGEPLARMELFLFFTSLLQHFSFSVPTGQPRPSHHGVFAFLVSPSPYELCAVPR

A number with no mark means an inactive call. Results filed as inconclusive are left out. Active and inactive are the calls of the source. Unless noted, calls follow the shape of the dose curve; as a rule, active = well fitted curve in the direction sought with a large enough effect in the repeat runs; inconclusive = weak or mixed curves; inactive = no such curve, though single readings can be large; an effect the other way counts as inactive or inconclusive.
% is scaled to controls: 0 for no effect and ±100 for the full control effect.

Sequence of Progesterone receptor (Homo sapiens) (P06401 whole entry, looked up): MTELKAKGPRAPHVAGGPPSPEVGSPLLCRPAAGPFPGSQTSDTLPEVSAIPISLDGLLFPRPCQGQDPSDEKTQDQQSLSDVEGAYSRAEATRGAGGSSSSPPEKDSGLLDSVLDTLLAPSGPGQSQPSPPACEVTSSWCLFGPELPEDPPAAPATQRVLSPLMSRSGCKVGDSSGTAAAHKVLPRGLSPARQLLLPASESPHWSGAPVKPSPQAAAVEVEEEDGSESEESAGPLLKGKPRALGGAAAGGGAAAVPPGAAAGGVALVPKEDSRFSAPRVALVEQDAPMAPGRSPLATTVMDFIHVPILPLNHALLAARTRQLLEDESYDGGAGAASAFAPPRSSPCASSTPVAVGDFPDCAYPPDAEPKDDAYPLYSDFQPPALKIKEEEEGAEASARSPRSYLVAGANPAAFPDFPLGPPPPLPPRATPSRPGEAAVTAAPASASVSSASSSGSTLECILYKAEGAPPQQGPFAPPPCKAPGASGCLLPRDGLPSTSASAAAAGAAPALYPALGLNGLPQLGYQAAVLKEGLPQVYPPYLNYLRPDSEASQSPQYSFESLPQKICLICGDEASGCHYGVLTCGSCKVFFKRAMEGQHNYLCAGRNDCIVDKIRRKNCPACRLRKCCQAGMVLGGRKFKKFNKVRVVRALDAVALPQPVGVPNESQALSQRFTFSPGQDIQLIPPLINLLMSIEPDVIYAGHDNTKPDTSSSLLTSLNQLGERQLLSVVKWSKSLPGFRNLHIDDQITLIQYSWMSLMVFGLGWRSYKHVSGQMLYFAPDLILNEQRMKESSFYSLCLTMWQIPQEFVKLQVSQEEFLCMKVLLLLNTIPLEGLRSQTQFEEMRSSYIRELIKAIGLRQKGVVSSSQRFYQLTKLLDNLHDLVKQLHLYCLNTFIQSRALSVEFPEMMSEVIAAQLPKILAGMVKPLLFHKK
Sequence of Nuclear receptor subfamily 1 group I member 2 (Homo sapiens) (O75469 whole entry, looked up): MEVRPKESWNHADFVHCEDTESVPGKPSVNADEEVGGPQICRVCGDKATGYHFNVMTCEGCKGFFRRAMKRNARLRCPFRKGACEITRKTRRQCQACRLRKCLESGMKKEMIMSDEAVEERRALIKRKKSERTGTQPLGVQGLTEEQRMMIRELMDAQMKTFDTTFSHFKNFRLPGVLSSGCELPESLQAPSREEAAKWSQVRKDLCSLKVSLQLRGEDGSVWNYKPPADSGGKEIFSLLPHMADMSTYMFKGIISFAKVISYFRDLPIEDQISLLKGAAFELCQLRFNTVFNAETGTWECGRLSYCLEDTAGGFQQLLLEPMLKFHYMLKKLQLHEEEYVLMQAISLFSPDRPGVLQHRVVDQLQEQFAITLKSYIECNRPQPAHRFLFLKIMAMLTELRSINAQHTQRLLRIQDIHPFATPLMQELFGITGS
Sequence of Thyrotropin-releasing hormone receptor (Homo sapiens) (P34981 whole entry, looked up): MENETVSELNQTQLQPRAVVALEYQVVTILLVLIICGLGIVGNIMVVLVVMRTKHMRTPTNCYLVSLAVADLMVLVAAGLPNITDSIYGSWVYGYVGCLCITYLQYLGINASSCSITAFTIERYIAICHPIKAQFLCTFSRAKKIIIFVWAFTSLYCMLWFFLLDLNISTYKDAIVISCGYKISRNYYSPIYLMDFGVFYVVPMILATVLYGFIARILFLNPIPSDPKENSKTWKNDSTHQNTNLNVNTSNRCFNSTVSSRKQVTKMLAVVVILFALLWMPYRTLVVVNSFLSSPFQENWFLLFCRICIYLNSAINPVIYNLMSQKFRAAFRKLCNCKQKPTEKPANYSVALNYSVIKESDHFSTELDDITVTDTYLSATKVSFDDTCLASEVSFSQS
Sequence of Nuclear receptor subfamily 1 group I member 2 (Rattus norvegicus) (Q9R1A7 whole entry, looked up): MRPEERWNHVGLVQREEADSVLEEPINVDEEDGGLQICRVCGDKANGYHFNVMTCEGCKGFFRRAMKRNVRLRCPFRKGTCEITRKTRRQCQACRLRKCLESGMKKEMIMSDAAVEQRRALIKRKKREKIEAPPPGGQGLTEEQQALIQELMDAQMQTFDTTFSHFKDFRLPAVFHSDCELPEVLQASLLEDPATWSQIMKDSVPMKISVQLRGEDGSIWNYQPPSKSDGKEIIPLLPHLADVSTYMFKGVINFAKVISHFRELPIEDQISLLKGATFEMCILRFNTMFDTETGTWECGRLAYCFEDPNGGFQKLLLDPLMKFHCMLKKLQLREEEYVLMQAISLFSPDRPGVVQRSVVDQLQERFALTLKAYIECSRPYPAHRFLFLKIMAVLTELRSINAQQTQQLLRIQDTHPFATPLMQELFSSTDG

Regarding `NCc1ccccc1Sc1ccccc1CO`, the Potency result in [1], in experiment [2], in experiment [3], in experiment [4], in experiment [5] and in [6] was “inactive” each time. Further, the Potency entry in experiment [8], in experiment [10], in experiment [11], in experiment [12], in experiment [13] and in experiment [14] was “inactive” in each case. Further, the Potency result in experiment [15], in experiment [16], in [18] and in experiment [19] was “inactive” in each case. In addition, the result in experiment [7] and in experiment [9] was inactive. In [17], the max activation was -1.62%. Besides, in [20], the Potency was 7.76 µM (active).

As to `NC(N)=NCCC[C@H](N)C(=O)O`, the activity change, negative = cytotoxicity is 0.856% [at 8.39 µM] in experiment [1]; -0.687% [at 8.39 µM] in experiment [4]; -1.33% [at 8.39 µM] in experiment [5]; 6.19% [at 6.97 µM] in experiment [7]; 6.78% [at 8.39 µM] in experiment [11]; -0.503% [at 8.39 µM] in experiment [13]. The activity change, negative = cytotoxicity in experiment [15] is -0.647% [at 8.39 µM]. In addition, the activation in experiment [2] was -0.127% [at 8.39 µM]; in experiment [8], 2.75% [at 6.97 µM]; in experiment [10], 0.134% [at 5.23 µM]; in [16], -5.55% [at 8.39 µM]. In addition, the figures for the activity change, negative = inhibition in [3] and in experiment [20] were 7.3% [at 8.39 µM] and -7.41% [at 10.5 µM], respectively. Moreover, the viability change, negative = cytotoxic in experiment [6] is 7.48% [at 6.97 µM]. In addition, the activity, negative = inhibition in [9] is -3.14% [at 4.65 µM]. Further, the caspase activation in [12] was 0.0391% [at 8.39 µM]. Also, the caspase-3/7 activation in [14] was 0.0695% [at 8.39 µM].

In the case of `CCCCCCCN`, the Potency entry in [1], in experiment [2], in experiment [3], in experiment [4], in [5] and in [6] was “inactive” in each case. Further, the Potency entry in [8], in [10], in [11], in experiment [12], in experiment [13] and in experiment [14] was “inactive” in each case. For the same compound, the Potency result in experiment [15] and in [16] was “inactive” each time. The outcome in experiment [7] and in [9] was inactive.
